According to the supplement of paper PMC6555819:

What follows are sequences tested on VDR:RXRa (NR concentration 270 nM, RXRa partner concentration 90 nM) (assay: PBM binding z-score (relative to random genomic background probes); higher = stronger binding; sequences stand for … in GC…GCGATTGACAGCGTAGAATGAAGG).
Experimental: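 Protein-binding microarray (Agilent 4x180K custom design, double-stranded 60-nt probes: 5' GC cap, 34-nt variable region, 24-nt constant primer region; full probe sequence given). Purified or IVT nuclear receptor:RXRα heterodimers (3:1 NR:RXRα, mostly 270:90 nM) or homodimers were incubated for 1 h in PBS with 2% milk and no ligand, then detected with Alexa488 antibodies. Fluorescence from o1-orientation probes (~5 replicates averaged) was converted to z-scores against 500 random hg19 background probes. Variable regions are seed direct-repeat (DR0–DR5) sites, all their single-nucleotide variants and half-site ablations.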

Row | Sequence | PBM binding z-score
1 | TGTATGAGGTTAAAGATCAGGGAACGTGGCGTCG | 2.15
2 | CGTCAAAGTTCAAGGTCACGTAACAGAAAGCAGC | 5.84
3 | CCTTACGGGTCACTCCAGGTTATATCATCGGAGT | 4.52
4 | TAGCCTAGGTTATGGGCCAGTATACCACGCGAAC | -0.0238
5 | CGAACGAGGTCATTGACAGGACAGTGAATAGTAA | 5.64
6 | CGTCCGAGGTCATAGGAGGTCAGTGAAGACAGAT | 7.1
7 | TCTTGTAGATCGATAGAGGTTAAGAAAGTGCGCT | 1.45
8 | CGTCCAAGGTCGAAGGTCAGTGAAGAGATGACGG | 3.23
9 | ATATGTAGGTTACCTGGGGTCATTCAGACTAGGC | 6.78
10 | AGTCAAACTTCAGGACGAGGTAACGTAAAGCACG | -0.131
11 | CGTCCAAGGACAATGCTAGGTCAGTGAAAGCATT | 0.294
12 | GCTGCTAGGTCAACTGATGGTCAACTAAAGCTCG | 2.07
13 | TAGCCTAGGGCATTCAGGGGCCAGTATAGAAAGC | -0.213
14 | CCTACTGGTCCAAGGTCATTGATCAGTCAAAGCA | 3.79
15 | CGTCCAAGGTCATAGGAGGTCAATGAAGACAGAT | 7.01
16 | TAGCCTAGGTCATGGGCCAGTGTACCACGCGAAC | 2.18
17 | AATACAGGGTCATCGTAGGTCAGAGTACGCACAG | 6.2
18 | TAGCCGAGGTCATTCAGGGGCCAGTATAGAAAGC | 5.89
19 | CAAACTAGGTCAAAAGGTCAAAGTCCGCTTCCCG | 6.32
20 | CCTACTGGGTCACGAAAGGTCATTGATTCAGTGA | 6.48

Row | Sequence | PBM binding z-score
21 | CCTTACGGGTCACGTGGTTATAGCACGACGAGCG | 3.94
22 | CGAACAAGGTCACCAGGACAGTGAAGAGGTTGGA | 4.8
23 | TCTTGTAGATCAACAGGAGGTTAATAAAGATCGA | 0.648
24 | TAGCCTAAGTCATGCGGGCCAGTATAGTGTCGGC | -0.392
25 | GCATATAGGTAATACAAGGTCAAAGTCCGATTGT | 4.39
26 | TAGCCTAGGTCATGCGGGACAGTATAGTGTCGGC | 3.48
27 | CGAACTAGGTCAAAGGACATTGAAAGGCGACGTA | 1.88
28 | CGAACTAGGTCGCCAGGACAGTGAAGAGGTTGGA | -0.0336
29 | CAGCATAGGTCAGGGCCAGTATAGGAGGAACGTT | 1.4
30 | TCTAGTTGGTCACGGAGGTCACAAACGACGGGTA | 5.62
31 | ATCGAAAGGTCGAAGGTGCGTATACCCACCCGAA | 2.58
32 | TAGCCTAGGTCATTCAGGGGCAAGTATAGAAAGC | 5.23
33 | AAAACAGGGTCATCGTAGGCCAGAGTACGCACAG | 5.38
34 | CAAAATAGGTCACAGAGGTCAAAGTCCGTGCGTA | 8.21
35 | TCTAGTCGGTCAAAGGTCACACACTCGAAATGCG | 5.65
36 | TAGCCTAGTTCATTCAGGGGCCAGTATAGAAAGC | 2
37 | CCTACTGGGCCATTCAGAGGTCAATGATCATATG | 3.4
38 | CCTGCTAGGTCAAAGGTCAGCTAAAGCAGCTCGC | 5.81
39 | ATATGTAGGTTACATCCGGGTCATCCAGGCTATG | 4.14
40 | TTGCCTAGGTCATTGGGCCAGTATAGTACGCATC | 2.27
